# In the library only some 21% were active in any assay of this set; here they are far more common.
# TDP1 cell noCPT: qHTS for Inhibitors of human tyrosyl-DNA phosphodiesterase 1 (TDP1): qHTS in cells in absence of CPT; DT40 Tdp1-/- hTDP1 cells, no CPT, ATP luminescence, 48 h; Potency, µM (titrated, usually from 46.2 µM), inactives show at the top dose activity change, negative = growth inhibition, usual class: inhibitors; actives 15% (n = 420,000); note: potency is the fitted concentration of half-maximal effect; % is set by controls: 0 for no effect and ±100 for the full control effect; nearly all actives have a fitted effect of over 55% in size
#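 No-CPT arm: Tdp1-/-;hTDP1 DT40 cells (400/well) plus compounds, incubated ≥48 hr at 37 °C. Readout CellTiter-Glo luminescence.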
# ClpP mod: qHTS Assay for Activators of ClpP; Potency, µM (titrated, usually from 57.5 µM), for inactives: top-dose activity change, negative = active; AID 651965, 2013; ATP-dependent Clp protease proteolytic subunit (Bacillus subtilis (strain 168)), P80244; actives 1.9% (n = 340,000); purified B. subtilis ClpP, FRET peptide cleavage, 20 min; active = well fitted falling curve with a large enough effect; inconclusive = small, poorly fitted or top-dose-only effect; inactive = no such curve, though single readings can be large or run the other way; note: potency is the fitted concentration of half-maximal effect; the source files actives as falling curves though it sought activators and does not explain the sign; nearly all actives have a fitted effect of over 65% in size
# Target sequence (P80244 whole entry, looked up): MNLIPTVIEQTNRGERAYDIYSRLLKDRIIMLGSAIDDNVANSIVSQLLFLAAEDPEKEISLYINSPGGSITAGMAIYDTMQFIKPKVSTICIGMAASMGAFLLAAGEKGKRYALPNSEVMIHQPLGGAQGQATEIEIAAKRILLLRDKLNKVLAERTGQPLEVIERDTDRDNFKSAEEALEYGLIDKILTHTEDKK
#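 Buffer: 100 mM Tris/HCl pH8, 100 mM KCl, 0.05% low protease BSA, 2.5% glycerol, 0.01% Tween-20. ClpP 10 microg/mL final; 20 min RT; delta FRET normalized to ADEP and DMSO controls.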
# TDP1 cell CPT: qHTS for Inhibitors of human tyrosyl-DNA phosphodiesterase 1 (TDP1): qHTS in cells in presence of CPT; actives 12% (n = 420,000); AID 686979, 2013; chicken DT40 Tdp1-/-;hTDP1 cells + 20 nM CPT, ATP luminescence, 48 h; Potency, µM (titrated, usually from 46.2 µM), for inactives: at the top dose activity change, negative = growth inhibition, most hits filed as inhibitors; note: potency is the fitted concentration of half-maximal effect; % is set by controls: 0 for no effect and ±100 for the full control effect; nearly all actives have a fitted effect of over 55% in size
#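 Chicken DT40 Tdp1-/- cells stably complemented with human TDP1 were seeded at 400 cells/well in medium containing 20 nM camptothecin, exposed to pin-transferred compounds, and grown at 37 °C for at least 48 hr. Viability was read as ATP luminescence.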
# DRD3 antagonist: qHTS of D3 Dopamine Receptor Antagonist: qHTS; AID 652054, 2013; D3R cells, DiscoveRx beta-arrestin luminescence, antagonist mode; hits give low values; D(3) dopamine receptor (Homo sapiens), P35462; actives 2.5% (n = 360,000); max response, negative = inhibition, %; in the data active = max response below about -50%; inconclusive = no clear call, values can overlap the other calls; note: % is set by controls: 0 for no effect and ±100 for the full control effect
# Target sequence (P35462 whole entry, looked up): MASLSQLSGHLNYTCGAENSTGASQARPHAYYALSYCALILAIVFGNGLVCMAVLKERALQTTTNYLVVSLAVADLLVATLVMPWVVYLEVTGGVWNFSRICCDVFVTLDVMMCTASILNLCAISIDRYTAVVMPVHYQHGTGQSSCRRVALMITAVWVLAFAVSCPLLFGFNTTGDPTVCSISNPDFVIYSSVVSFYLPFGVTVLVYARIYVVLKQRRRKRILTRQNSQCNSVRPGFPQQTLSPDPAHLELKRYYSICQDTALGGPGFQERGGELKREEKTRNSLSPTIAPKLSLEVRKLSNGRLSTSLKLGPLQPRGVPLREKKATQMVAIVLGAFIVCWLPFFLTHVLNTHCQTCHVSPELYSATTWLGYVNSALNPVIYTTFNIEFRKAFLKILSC
#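 Cells expressing the human receptor were seeded at 1500 cells/well, incubated overnight at 37 degrees C in 5% CO2, then exposed to library compounds with dopamine controls for 90 minutes at 37 degrees C before luminescent detection.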
# D3 ag: qHTS of D3 Dopamine Receptor Agonist: qHTS; D(3) dopamine receptor (Homo sapiens), P35462; D3R DiscoveRx beta-arrestin cells, luminescence, 90 min; max activation, %; actives 0.58% (n = 410,000); AID 652048, 2013; in the data active = max activation above about 30%; note: 0% is about no effect
#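 Agonist-mode cell screen: cells plated at 1500/well and incubated overnight at 37 °C, then exposed to library compounds for 90 min at 37 °C. Detection reagent was added for 30–60 min at room temperature, and luminescence was read.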
# IL1B secr inh: qHTS for Inhibitors of Inflammasome Signaling: IL-1-beta AlphaLISA Primary Screen. THP-1 LPS/ATP IL-1B secretion, AlphaLISA, 16 h; hits give low values. activity change, % at 57.5 µM. actives 4.7% (n = 360,000). AID 743279, 2014; in the data active = activity change below about -50%; inconclusive = mostly about -30% to -49%; note: % is set by controls: 0 for no effect and ±100 for the full control effect
#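 THP-1 cells pretreated 1 hr with compounds (up to 57.5 uM final), then stimulated with LPS (250 ng/mL final) plus ATP (1.25 mM final); secreted IL-1B measured by AlphaLISA after 16 hr, decreased signal indicating inhibition.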
# Starred values were filed as active, the others as inactive; ? = inconclusive; . = no result given. Unless noted, calls come from the whole dose curve; as a rule, active = well fitted inhibition curve with a large enough effect; inconclusive = small, poorly fitted or top-dose-only effect; inactive = flat fitted curve, though single readings scatter.
SMILES,TDP1 cell noCPT,ClpP mod,TDP1 cell CPT,DRD3 antagonist,D3 ag,IL1B secr inh
COc1cc(CNC(=O)c2nc(Cn3nc(C)c(Br)c3C)no2)cc(OC)c1,?,-1%,29µM*,-12,18,-71*
Cn1c(=O)c(CCc2ccccc2)nc2cnc(N3CCNCC3)nc21,9.2µM*,.,?,.,.,.
CCCCCCCCCCC(CO)CCCCCCCC (centres undefined),-15%,.,-25%,.,2,.
O=C(NCc1cccnc1)c1nc(-c2ccc(C(F)(F)F)cc2)no1,13µM*,-1%,15µM*,-59*,-4,8
Cc1ccc(CC(=O)NCc2nc(-c3ccccc3)no2)cc1,-20%,1%,1%,.,-3,.
CCOC(=O)Nc1cccc(OCC(=O)Nc2ccc3c(c2)CCC3)c1,23µM*,2%,?,-6,4,11
COc1ccc(S(=O)(=O)N2CCOCC2)cc1NC(=O)C1CC1,8%,.,-9%,-3,-12,7
COc1ccccc1/C=C/CN1CCC(Oc2ccc(C(=O)N3CCCC3)cc2)CC1,?,-10%,?,-68*,-13,-1
CCOC(=O)c1cccc(NC(=O)CCc2c(C)nc3cc(-c4ccc(Cl)cc4)nn3c2C)c1,16µM*,?,21µM*,.,-4,.
CC(=O)OCC(=O)[C@@]1(O)CCC2C3CCC4=CC(=O)CC[C@]4(C)C3[C@@H](O)C[C@@]21C (some centres undefined),-30%,.,?,.,11,.
COc1ccc(-n2cc(-c3ccccc3)c3c(SC(C)C(C)=O)ncnc32)cc1 (centres undefined),-9%,?,-11%,.,-18,.
Cc1ccc(C(=O)c2cn(Cc3ccccc3F)c3cc4c(cc3c2=O)OCO4)cc1,21µM*,0%,?,.,2,.
COc1ccc(-c2nc(C)c(CCNC(=O)C(=O)Nc3c(C)cccc3C)s2)cc1OC,.,4%,.,.,5,.
CCN(CC(=O)Nc1ccc2c(c1)CCC2)Cc1nc2ccccc2c(=O)[nH]1,8.2µM*,-2%,3.7µM*,-1,-6,4
NNC(=O)CNC(c1ccccc1)c1cc(Br)ccc1NC(=O)CCN1CCOCC1 (centres undefined),13µM*,-9%,23µM*,25,1,-1
Cc1ccc(CNC(=O)CN2CCCC(C)C2)cc1 (centres undefined),-9%,1%,-5%,-71*,-6,8
CC(/C=C/c1ccc(C)o1)=C\C(=O)O,18µM*,-2%,12µM*,-7,-3,-18
CCn1c(=O)c(CCC(=O)N2CCN(c3ccccn3)CC2)c(C)c2c(C)nn(-c3cccc(C)c3)c21,?,-24%,15µM*,59,1,10
CCc1nc(SC)ncc1C(=O)N1CCN(c2cc(C)ccc2C)CC1,15µM*,-3%,-25%,.,-8,.
FC(F)(F)c1cc(-c2ccco2)nc(NCc2ccccc2)n1,?,?,?,21,3,1
CN(C)C(=O)CN1CCN(C(=O)CCl)CC1,16µM*,1%,?,11,-2,-4
Cc1c(C)c2c(OCC(=O)NCc3ccccn3)cc3c(c2oc1=O)CCC(C)(C)O3,16µM*,4%,15µM*,26,0,?
Cc1ccc(CNCc2cccnc2)cc1,-2%,1%,-14%,-28,0,20
CCN(CC)c1ccc(/C=N/N2CCN(c3ccccn3)CC2)cc1,8%,-1%,7%,18,6,0
Cc1c(Cc2ccccc2)c(NCCCO)n2c(nc3ccccc32)c1C#N,16µM*,-16%,21µM*,14,-16,-20
SMILES,TDP1 cell noCPT,ClpP mod,TDP1 cell CPT,DRD3 antagonist,D3 ag,IL1B secr inh
O[C@@H]1C[C@H](c2ccc(Cl)cc2)N(CC2CCCCC2)C[C@H]1n1cc(C2CC2)nn1,?,1%,?,-22,-3,8
CCCOc1ccc(CCc2n[nH]c(=S)n2-c2ccccc2)cc1,16µM*,0%,?,-18,1,1
COc1ccc(C(=O)N2CCC[C@@]3(CCN(CC(C)C)C3)C2)cc1,-16%,.,7%,.,.,.
O=S(=O)(c1cc(Cl)ccc1Cl)n1cccn1,2%,.,24%,10,0,-10
C[C@H](CO)N1C[C@H](C)[C@@H](CN(C)C(=O)CCCN(C)C)OCc2cn(nn2)CCCC1=O,-4%,-1%,7%,5,5,3
Cc1ccc(-n2cnc3cc(C(=O)NC4CCCCCC4)ccc32)cc1Cl,?,1%,?,.,-16,.
C/C(=N\NC(=O)c1ccc(CN2CCc3ccccc3C2)cc1)c1ccccc1O,8.2µM*,.,12µM*,-28,-2,163
CC(=O)N1CCC(C(=O)N2c3ccccc3N=C(c3ccc4c(c3)OCO4)C2C(=O)NCc2ccccc2)CC1 (centres undefined),-24%,-19%,-21%,7,-5,?
CN(C)/C=N/c1c(C#N)nnn1Cc1ccccc1,?,0%,1%,8,1,3
CC(C)(C)c1ccc(C(=O)C[n+]2cccc(Br)c2)cc1,?,0%,?,.,.,.
CC1=C(C(=O)OCC2CCCO2)C(c2cccc(C(F)(F)F)c2)C2=C(CC(c3ccco3)CC2=O)N1 (centres undefined),?,?,?,32,-6,-53*
CCCCC(=O)O[C@]1(C(=O)CO)CC[C@H]2[C@@H]3CCC4=CC(=O)CC[C@]4(C)[C@H]3[C@@H](O)C[C@@]21C,?,1%,?,2,16,-68*
COC/C=C/C1=CC2=CC(=O)C(C)(OC(=O)c3cnc4ccccc4n3)C(=O)C2=CN1c1ccccc1 (centres undefined),16µM*,3%,?,-21,12,21
O=C(CC1CC2CCC1C2)N1CCN(S(=O)(=O)c2ccccc2F)CC1 (centres undefined),?,3%,?,-6,1,6
CCc1nc(CNC(=O)C2CCC(=O)N(CCc3cccc(F)c3)C2)no1 (centres undefined),1%,-3%,-25%,-12,4,3
COc1ccc(-c2csc(C(C)(O)c3ccc(OC)cc3)n2)cc1 (centres undefined),?,1%,15µM*,17,7,45
C1CCC(CNc2c3c(nc4nnnn24)CCCC3)CC1,12µM*,-2%,?,13,-1,-9

# Source: PubChem BioAssay
